tim10-1 inh = growth inhibitors of tim10-1 mutant yeast; S. cerevisiae tim10-1 ts strain growth, BacTiter-Glo, 24 h; inhibition, % at 20 µM; 2.2% of 330,000 active; AID 463190;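 active means inhibition of at least 40%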;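 further: mutant grown at 25 °C; 0% = DMSO wells with yeast and 100% = wells holding no yeast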
PfHsp90 set2 = inhibits growth of yeast expressing Plasmodium falciparum Hsp90 | S. cerevisiae expressing PfHsp90, BacTiter-Glo ATP, 48 h; yeast lacking PDR1 and PDR3 efflux regulators | inhibition, % at 9.4 µM | 0.32% of 310,000 active | AID 504621;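 active means every replicate shows inhibition above about 80%, whatever the replicate mean, limit read from the data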;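 further: 0% = DMSO neutral controls and 100% = 20 µM radicicol positive controls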
NLRP3 yeast inh = NALP3 inhibition in yeast | Yeast reconstituted NLRP3/ASC/caspase-1, beta-gal luminescence, 24 h | inhibition, % at 10 µM | 0.39% of 330,000 active | AID 2825;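 active means inhibition of 50% or more; inactive means inhibition below 50%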;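 further: plate controls were induced DMSO wells for no effect and uninduced yeast grown without galactose for full effect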
tim23-1 inh = tim23-1 yeast growth inhibition; S. cerevisiae tim23-1 growth, BacTiter-Glo luminescence, 24 h; 1.3% of 330,000 active; AID 463212; inhibition, % at 20 µM;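 active means growth inhibition of the mutant yeast at or above 50%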;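 further: temperature-sensitive mutant grown at 25 °C; plate controls were DMSO-treated mutant yeast for no effect and medium wells lacking yeast for full effect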
TIM10 inh = inhibits growth of TIM10 yeast strain | S. cerevisiae TIM10 strain growth, BacTiter-Glo luminescence, 24 h | inhibition, % at 10 µM | AID 463195 | 1.4% of 330,000 active;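 active means inhibition of 40% or more at the single tested concentration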;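 further: wild-type TIM10 isogenic control strain grown at permissive 25 °C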
tim10-1 confirm = tim10-1 yeast growth inhibition, confirmed. AID 463213. S. cerevisiae tim10-1 ts strain growth, BacTiter-Glo, 24 h. inhibition, % at 20 µM. shares compounds with tim10-1 inh. 56% of 7,400 active;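 active means inhibition of yeast growth at or above a set limit in either of two repeat tests at 20 µM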;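 further: tim10-1 mutant grown at permissive 25 °C to find synthetic lethal compounds; 0% = DMSO yeast wells and 100% = medium wells without yeast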
* hit, by the source's call; . = no result shown. An excerpt weighted towards active compounds, which were near 3.7% of everything screened.

SMILES	tim10-1 inh	PfHsp90 set2	NLRP3 yeast inh	tim23-1 inh	TIM10 inh	tim10-1 confirm
CCCCC(=O)NC(c1ccc(Cl)cc1Cl)c1ccc2cccnc2c1O (stereo not given)	1.7	-78.3	16.0	-3.9	-65.0	.
CCC(C)c1ccc(C(C)NC(=S)NCc2ccc(F)cc2)cc1 (stereo not given)	44.2*	14.2	7.1	49.4	37.7	-11.4
COc1ccc(N2CCC(CNC(=S)Nc3cc(C)cc(C)c3)C2)cc1 (stereo not given)	3.0	-4.8	8.4	35.4	-1.4	.
CCN1CCN(S(=O)(=O)c2ccc(Cl)c(C(=O)N(C)Cc3ccccc3)c2)CC1	98.4*	4.3	5.2	20.1	8.5	9.8
c1ccc(-c2nnc3ccc(N4CCC5(CC4)OCCO5)nn23)cc1	43.1*	6.3	3.0	26.6	17.2	22.6
O=C(NCc1ccccc1)c1ccc(-c2ccccc2F)o1	41.7*	-38.2	26.5	47.0	23.8	36.1*
O=C(c1ccccc1)c1c[nH]cc1-c1ccccc1	12.8	-27.5	-8.8	5.8	5.3	.
Cc1onc(-c2ccccc2Cl)c1C(=O)c1ccccc1	-5.2	10.6	20.1	15.0	6.0	.
N#Cc1ccccc1CN1C(=O)NC2(CCCCCC2)C1=O	7.3	7.1	6.4	3.3	-2.3	.
CC12C(=O)N(c3cccc(OC(=O)c4ccco4)c3)C(=O)C1C1c3ccccc3C2c2ccccc21 (stereo not given)	42.3*	.	12.5	38.7	20.0	24.8
CCOC(=O)c1cnc2ccc(C)cc2c1Nc1ccc(N2CCOCC2)cc1	41.3*	-15.0	17.4	-16.6	15.4	25.6
CCOC(=O)N1CCN(C2=C(NS(=O)(=O)c3ccc(C)cc3)C(=O)c3ccccc3C2=O)CC1	48.8*	1.1	5.2	39.0	4.9	16.9
Cc1ccc(C)c2c1[nH]c1ccccc12	41.0*	2.0	28.9	25.4	30.7	37.9*
O=C(CNc1cccc2ccccc12)N/N=C/c1ccccn1	-6.6	.	20.5	22.4	25.0	.
Cc1ccc(NCc2nnc(SCC(N)=O)o2)c(C)c1	1.1	.	3.6	13.0	7.7	.
Nc1c(C(=O)c2ccccc2)sc2snc(SCC(=O)c3ccccc3)c12	62.2*	-12.8	24.8	27.9	18.3	66.5*
CN1CCN(c2nc(-c3ccccc3)c3cc(Cl)ccc3n2)CC1	42.0*	-109.4	13.1	26.5	37.4	17.6
Cc1cc(N2CCCCC2)nc(SCC(=O)c2ccccc2)n1	47.4*	.	16.0	34.6	14.9	33.3*
COc1ccc(Sc2cnn(-c3ccccc3)c(=O)c2Cl)cc1	47.8*	1.2	14.9	45.3	28.1	45.5*
COC(=O)C1=C(C)N(c2cccc(Cl)c2)C(=O)C1	52.2*	13.1	23.7	34.2	5.5	33.6*
CCn1cc(S(=O)(=O)Nc2ccc(C)c(Cl)c2)cn1	-5.2	-20.6	-5.4	0.0	-5.5	.
COCCNC(=O)COC(=O)c1cccnc1SC	-2.6	-8.7	6.1	9.0	-10.7	.
Cc1cccc2c1nc(-c1ccccc1)n1nnnc21	17.9	.	-32.0	9.3	-3.2	.
Cc1ccc2nc(C)c(C(=O)N/N=C/c3cccc([N+](=O)[O-])c3)cc2c1	46.8*	-0.1	1.0	29.8	39.8	44.5*
COc1ccc(OC)c(CN2CCN(C(=O)c3cccc(S(=O)(=O)Nc4ccc(F)cc4)c3)CC2)c1	.	14.5	.	.	.	.
SMILES	tim10-1 inh	PfHsp90 set2	NLRP3 yeast inh	tim23-1 inh	TIM10 inh	tim10-1 confirm
CCOC(=O)/C=C/C(=O)OCC(=O)Nc1ccc(C)cc1	40.6*	17.5	-12.9	33.5	28.6	36.6*
O=C(Nc1ccc(N2CCN(C(=O)c3ccccc3F)CC2)cc1)c1cncc(Br)c1	45.5*	4.4	28.9	35.2	12.7	30.8*
CC(C)(C)c1ccc(COn2c(=O)c(-c3ccco3)[n+]([O-])c3ccccc32)cc1	49.7*	-27.7	4.5	49.3	26.5	22.1
Cc1ccccc1-c1nnc2c3ccccc3c(C)nn12	4.5	-8.9	25.4	16.6	1.3	.
Fc1cccc(NC(=S)NNc2c3ccccc3nc3ccccc23)c1	.	-48.5	.	.	.	.
O=C(CCN1C(=O)S/C(=C\c2ccccc2)C1=O)N1CCCCC1	44.1*	11.2	8.5	37.7	8.4	39.1*
Cc1ccc(S(=O)(=O)NCC(=O)OC2CCOC2=O)cc1 (stereo not given)	-0.1	13.6	9.2	14.5	-0.5	.
COc1ccc(C=C(c2nc3ccccc3s2)c2nc3ccccc3s2)cc1O	29.9	38.5	21.3	35.3	30.3	.
Oc1c(C=Nc2ccc(Cl)cn2)sc2ccccc12	6.1	-13.0	20.8	-2.9	0.4	.
O=C(NN=C1CCCCCCC1)c1ccc2ccccc2n1	20.7	9.1	23.6	24.0	8.8	.
CCOC(=O)CNC(=O)c1cc(-c2ccccn2)nc2c(C)c(Cl)ccc12	41.4*	.	11.1	27.7	11.1	8.8
CN1CCN(C(=O)CCCN2C(=O)/C(=C/c3cccc(Br)c3)SC2=S)CC1	26.1	2.6	20.7	45.6	37.5	.
Cc1cc(C)cc(N2C(=O)c3nccnc3C2=O)c1	8.8	37.5	-8.6	7.9	0.4	.
CCn1c(SCC(=O)Nc2ccc(Cl)cc2)nc2nc3c(cc2c1=O)CCCC3	8.5	0.4	5.0	-2.8	10.7	.
CCOC(=O)c1ccc(NC(=S)NCCc2ccccc2)cc1	40.5*	-21.4	36.7	46.4	35.9	19.5
COc1cccc(-n2c(N)cc(=O)nc2SCC(=O)N2CCN(c3ccccc3)CC2)c1	-0.7	-64.0	-1.2	17.7	15.6	.
CCc1ccccc1OCC(=O)Nc1cccc(S(=O)(=O)N2CCCC2)c1	41.7*	-3.6	-6.2	30.2	15.4	26.5
Cc1cc(C)nc(N2CCCC(C(=O)Nc3nc4ccc(S(C)(=O)=O)cc4s3)C2)n1 (stereo not given)	20.6	30.1	-8.0	21.0	16.2	.
COc1ccc(CN(CCN2CCOCC2)C(=O)c2c(F)cccc2F)cc1OC	0.1	11.9	-5.6	11.1	-2.0	.
O=C(Nc1ccc(N2CCN(C(=O)c3cccs3)CC2)cc1)c1cccc(F)c1	48.3*	16.1	9.2	34.4	32.2	33.0*
CCOc1ccc(C(=O)NC(C)(C)CC)cc1	-6.8	-1.5	23.0	4.3	5.1	.
Cc1nc(C)c(C(=O)N/N=C/c2cc(Br)ccc2O)s1	4.0	-17.9	14.4	39.1	34.6	.

High-throughput results (PubChem BioAssay)
